From PubChem BioAssay (NCI) come the findings set out here.

This is part of a sample that, as a whole, favours compounds with a hit. Of some 83,000 tested, about 20% had one in any assay.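 Assay: single dose, 48 h. Readout: percent growth (0 = no net growth; negative = cell death). Active: <10.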 Values without a mark were called inactive. The source made the active and inactive calls.

The assay relates to HT29 colon. Briefly: NCI-60 one-dose screen, 48 h (100 = growth as untreated, 0 = no growth, -100 = all killed). To be noted: 10 µM unless noted.
Turning to `O=C1/C(=C\c2cccn2Cc2ccc(F)cc2)c2ccccc2N1c1c(Cl)cccc1Cl`, the growth is 81.5%.
With `CC(C)(C)c1ccc(Cn2c(-c3nonc3N)nc3ccccc32)cc1`, the growth is 41.6%.
On to `CSC(=S)N/N=C(\C)c1ccccn1`, for which the growth is 25.9%.
`CCC(C)C1NC(=O)c2nc(oc2-c2ccccc2)-c2csc(n2)-c2csc(n2)-c2nc(oc2C)-c2coc(n2)CNC(=O)C(C(C)CC)NC1=O` (centres undefined): the growth was -81.6% (active).
Regarding `CCOC(=O)C1=C(C)NC(SCc2nnc(-c3ccc(Cl)cc3)o2)=NC1c1ccc(Br)cc1` (centres undefined), the growth is 78.7%.
For the compound `CC(CN1CCN(C)CC1)CN1c2ccccc2Sc2ccc(C(F)(F)F)cc21` (centres undefined), the growth was -49.9% (active).
As for `Cc1[nH]nc2ccc3nc(-c4ccc5[nH]ncc5c4)c4c(c3c12)CCCC4`, the growth was 22.1%.
For the compound `CCCOC(=O)C1c2cc3c(cc2CC(C)C1C(=O)OCCC)OCO3` (centres undefined), the growth was 72%.
`COc1cc(C2CC(c3ccc(Nc4ccnc5cc(Cl)ccc45)cc3)=NN2c2ccccc2)cc(OC)c1OC` (centres undefined): the growth is 44.2%.
Consider `CC(=O)c1c(C)nc(-c2cc(C)cc(Cl)c2)nc1-c1cccc(Oc2ccccc2)c1`, for which the growth was 39.5%.
In the case of `CC(C)NC(=O)OCC#CCOC(=O)NC(C)C`, the growth is 104%.
With `Cc1nc2c(-c3cnc(N)nc3)nc(N3CCOCC3)nc2n1C(C)C`, the growth was 3.37% (active).
Turning to `[Ag].[Ag].[NH-]S(=O)(=O)c1ccc(N=Nc2cc(N=Nc3ccc(S([NH-])(=O)=O)cc3)c3c(NC(=O)C(Cl)Cl)cccc3c2OC(=O)C(Cl)Cl)cc1.[c-]1nccs1.[c-]1nccs1`, the growth was 76.2%.
The same measure for `Nc1ccc(N(O)/C=C2\C=CC=CC2=O)cc1N`: 172%; for `Cc1nc2ccc(Nc3nc(N4CCOCC4)nc(N4CCN(C)CC4)n3)cc2n1Cc1ccccc1`: 53%; for `CC(C)CC(NC(=O)C(CCCN=C(N)N)NC(=O)OCc1ccccc1)C(=O)NC(CNC(=O)/C=C/c1ccccc1)C(C)C` (centres undefined): 109%.
With `CCOC(=O)c1ccc(NCCC(=O)O)cc1`, the growth is 96.8%.
As for `Cc1ccc(-c2cnc3sc4ccc(Cl)cc4n23)cc1`, the growth is 99.8%.
With `COc1cc(C)c2c(=O)c3c(oc2c1)C(=O)c1c(O)c(OC)cc(O)c1C3=O` the figure was 68.1%; with `O=C(OCc1ccc2c(Br)cc(Br)c(O)c2n1)c1cc2ccccc2[nH]1`, -82.5% (active); with `CN1CCN(Cc2ccc(NC(=O)c3cncc(C#Cc4cnc5cccnn45)c3)cc2C(F)(F)F)CC1`, 1.67% (active).
`CCOC(=O)c1ccccc1SC(C[N+](=O)[O-])c1ccccc1` (centres undefined): the growth was 5.22% (active).
The same measure for `CC(C)CC(NC(=O)OCC1c2ccccc2-c2ccccc21)C(=O)O` (centres undefined): 112%; for `CN1CCN(Cc2ccc(NC(=O)c3cncc(C#Cc4ccc(N)nc4)c3)cc2C(F)(F)F)CC1`: 3.36% (active).
